Sampled rows, rich in hits. Any-hit rate of the full collection: about 11%.
HttQ103 aggreg: mutant huntingtin aggregation inhibition. 1.1% of 220,000 active. AID 1688. PC12 HttQ103-GFP aggregates, Acumen cytometry, 40 h. Potency, µM (highest dose often 46.1 µM), without a hit: at the highest dose activity change, negative = inhibition, usual class: inhibitors; further: potency means the concentration at half of the fitted maximal effect; on the % scale 0 is the no-effect control and ±100 the full control effect; nearly all actives have a fitted effect of over 60% in size
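Quantitative HTS on tebufenozide-induced (100 nM) PC12 cells stably expressing polyQ103 Huntingtin exon 1–GFP. Reduction of bright GFP aggregates, detected by laser scanning cytometry after lysis, identified actives across the titration.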
GoLoco inh red: blocks human Gai1 binding to RGS12 GoLoco peptide, red readout; 0.44% of 230,000 active; Potency, µM (top dose mostly 61.6 µM), without a hit: at the highest dose activity, negative = inhibition, hits mostly inhibitors; P63096; Gai1:RGS12 GoLoco peptide FP, rhodamine, 10 min; active means well fitted inhibition curve with a large enough effect, not every such curve was filed as active; inactive means no such curve, though single readings can be large or run the other way; further: potency means the concentration at half of the fitted maximal effect; on the % scale 0 is the no-effect control and ±100 the full control effect; nearly all actives have a fitted effect of over 30% in size
Target sequence (P63096 whole entry, looked up): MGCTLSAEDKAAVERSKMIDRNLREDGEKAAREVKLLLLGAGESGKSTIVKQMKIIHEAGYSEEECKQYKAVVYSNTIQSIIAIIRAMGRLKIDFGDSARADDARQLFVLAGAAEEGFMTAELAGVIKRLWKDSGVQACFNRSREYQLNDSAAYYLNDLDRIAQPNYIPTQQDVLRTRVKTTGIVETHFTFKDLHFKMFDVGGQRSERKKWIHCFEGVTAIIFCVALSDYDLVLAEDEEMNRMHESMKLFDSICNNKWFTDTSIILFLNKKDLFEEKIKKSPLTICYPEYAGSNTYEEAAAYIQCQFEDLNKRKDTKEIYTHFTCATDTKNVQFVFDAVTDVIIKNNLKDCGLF
ALDH1A1 block: ALDH1A1 (human) enzyme inhibition; P00352; Purified ALDH1A1, NADH fluorescence, propionaldehyde substrate; Potency, µM (titrated, usually from 75.3 µM), for inactives: at the highest dose activity, negative = inhibition, usual class: inhibitors; 7.3% of 220,000 active; AID 1030; active means well fitted inhibition curve with a large enough effect, not every such curve was filed as active; inconclusive means small, poorly fitted or top-dose-only effect, or another doubt; inactive means no such curve, though single readings can be large or run the other way;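 further: potency means the concentration at half of the fitted maximal effect; plate controls were no enzyme wells and a reference inhibitor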
PNC inhibitor: inhibitors of perinucleolar compartment assembly. PC3M PTB-GFP, PNC prevalence imaging, 16 h; active compounds read low. activity change (PNC), negative = inhibition, % at 10 µM. 3.1% of 140,000 active. AID 2417;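 active means readout at or below -70, meaning at least 70% loss of cells showing the perinucleolar compartment, a nuclear body marking cancer cells; inconclusive means readout between -30 and a set limit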;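 further: plate controls were DMSO wells for no effect and camptothecin positive control wells for full effect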
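PC3M cells stably expressing PTB-GFP, 750–1000 cells/well, treated 16 h at 37 °C with compound (23 nl of library stock), in duplicate. After paraformaldehyde fixation and Hoechst stain, imaged at 20x; PNC prevalence scored by image analysis.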
HTT cytoprotect: cytoprotection in Huntington HTT-Q103 PC12 cell model. AID 1471. Potency, µM (series often up to 56.4 µM), inactives show cytoprotection (ATP increase), most hits filed as activators. PC12 HTT-Q103 induced, cytoprotection, ATP luminescence, 40 h. 0.14% of 230,000 active; further: potency means the concentration at half of the fitted maximal effect; % of control where 0% means no effect; nearly all actives have a fitted effect of over 45% in size
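Rat PC12, Q103 Htt exon1-GFP fusion, ecdysone promoter; tebufenozide inducer 100 nM final; compound titration; qHTS, 1500 cells/well; ATPlite luminescent read.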
HPGD inh: HPGD (human) dehydrogenase inhibition; P15428; purified HPGD, NADH fluorescence kinetic, PGE2 substrate; Potency, µM, without a hit: top-dose activity change, negative = inhibition, most hits filed as inhibitors; 4.3% of 150,000 active; active means well fitted inhibition curve with a large enough effect, not every such curve was filed as active; inconclusive means small, poorly fitted or top-dose-only effect, or another doubt; inactive means no such curve, though single readings can be large or run the other way; further: potency means the concentration at half of the fitted maximal effect; on the % scale 0 is the no-effect control and ±100 the full control effect
Target sequence (P15428 whole entry, looked up): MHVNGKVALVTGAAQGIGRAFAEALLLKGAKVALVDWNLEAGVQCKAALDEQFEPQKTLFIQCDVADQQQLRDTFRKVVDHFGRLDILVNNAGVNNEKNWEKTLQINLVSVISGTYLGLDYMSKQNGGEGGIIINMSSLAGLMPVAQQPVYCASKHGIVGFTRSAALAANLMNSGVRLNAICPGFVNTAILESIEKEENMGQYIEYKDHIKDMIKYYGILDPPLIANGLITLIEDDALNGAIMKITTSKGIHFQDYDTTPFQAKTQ
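NADH formation kinetics: reaction with 30 uM PGE2 and 1 mM NAD+ (final), 20 nM enzyme, Tris-HCl pH 8 with Tween 20, after 15 min compound preincubation at room temperature. Fluorescence change, last versus first of five reads.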
An asterisk follows results filed as active; [ ] = remark or other dose. Unless noted, the call rests on the fitted dose curve; in most records, active means well fitted curve in the direction sought with a large enough effect; inconclusive means small, poorly fitted or top-dose-only effect, or another doubt; inactive means no such curve, though single readings can be large; an effect the other way counts as inactive or inconclusive.

For O=C(CSc1nnc(-c2cnccn2)n1Cc1ccco1)c1ccc(Cl)cc1 the results were HttQ103 aggreg 23.9%, GoLoco inh red 32.2%, ALDH1A1 block inconclusive, PNC inhibitor inconclusive, HTT cytoprotect -10.5%[10 µM] and HPGD inh inconclusive.
For CC(CN1CCN(C)CC1)OC(=O)c1cccc(Cl)c1 (stereo not given) the results were HttQ103 aggreg 9.4%[9.22 µM], GoLoco inh red -2.6% and HTT cytoprotect 6.7%[10 µM].
`CCOC(=O)N1CCN(CC(=O)Nc2ccc(Oc3ccccc3)cc2)CC1` gave HttQ103 aggreg -3.6%, GoLoco inh red -3.8%, ALDH1A1 block 25.1µM*, PNC inhibitor -15.3, HTT cytoprotect 5.5% and HPGD inh -3.5%.
Screening S=c1[nH]nc(-c2ccncc2)n1/N=C/c1cccc2ccccc12 returned HttQ103 aggreg 2.9%, GoLoco inh red -5.9%, ALDH1A1 block -7.0%, PNC inhibitor -9.2, HTT cytoprotect -15.8%[1.9 µM] and HPGD inh 0.316µM*.
Cc1cc(OCC(O)CNC(C)(C)C)ccc1Cl (stereo not given) was read as HttQ103 aggreg inconclusive, GoLoco inh red 2.6%, ALDH1A1 block -12.8% and HTT cytoprotect -43.0%.
For C[C@H](NC(=O)CNC(=O)[C@@H](NC(=O)[C@H](Cc1ccccc1)NC(=O)CNC(=O)CNC(=O)[C@@H](N)Cc1ccccc1)[C@@H](C)O)C(=O)N[C@@H](CCCN=C(N)N)C(=O)N[C@@H](CCCCN)C(=O)N[C@@H](CO)C(=O)N[C@@H](C)C(=O)N[C@@H](CCCN=C(N)N)C(=O)N[C@H](CN)CCCCN the results were GoLoco inh red -1.2%, ALDH1A1 block 6.5% and HTT cytoprotect -19.6%.
`COc1cc2c(cc1OC)C(c1ccc(N(C)C)cc1)CC(=O)N2` (stereo not given) gave HttQ103 aggreg -15.2%, GoLoco inh red -33.0%, ALDH1A1 block 8.91µM*, PNC inhibitor 29.8, HTT cytoprotect -1.1% and HPGD inh -13.3%.
`CS(=O)(=O)N1N=C(c2ccco2)CC1c1ccc(Cl)cc1` (stereo not given) gave HttQ103 aggreg 14.5%, GoLoco inh red 17.9%, ALDH1A1 block 8.91µM*, PNC inhibitor 11.5, HTT cytoprotect 21.4%[10 µM] and HPGD inh -6.7%.
For COCCn1c(SCC(=O)Nc2ccc(C)cc2C)nc2c(oc3ccccc32)c1=O the results were HttQ103 aggreg 3.7%, GoLoco inh red 1.4%, ALDH1A1 block 1.2%, PNC inhibitor -107.0* and HPGD inh -16.6%.
`Cc1ccc(S(=O)(=O)NC(CC(=O)N2CCc3ccccc32)c2ccco2)cc1` (stereo not given) gave HttQ103 aggreg -11.9%, GoLoco inh red 3.2%, ALDH1A1 block 14.1µM*, PNC inhibitor 15.6, HTT cytoprotect -5.8% and HPGD inh -3.4%.
CN1CCN(C(=O)C2CCC(CNS(=O)(=O)c3cccc4cccnc34)CC2)CC1 (stereo not given) was read as HttQ103 aggreg -11.9%, GoLoco inh red -1.5%, ALDH1A1 block 0.0%, PNC inhibitor -0.1, HTT cytoprotect -1.3% and HPGD inh 15.8µM*.
Screening CO[C@@H]1COC(=O)[C@@H](C)NC(=O)C/C=C\[C@@H](C)[C@H](NS(=O)(=O)c2ccc(C)cc2)COC(=O)[C@H](C)NC(=O)C/C=C\[C@H]1C returned ALDH1A1 block 9.4%[13.5 µM] and HTT cytoprotect -11.6%[10 µM].
`COc1cc(S(=O)(=O)N2CCC(c3nc4ccccc4s3)CC2)ccc1S(=O)(=O)NC1CCCC1` gave HttQ103 aggreg -5.0%, GoLoco inh red 2.8%, ALDH1A1 block -4.9%, PNC inhibitor -100.0*, HTT cytoprotect 16.0%[10 µM] and HPGD inh -21.4%.
`O=C(NNc1ccc([N+](=O)[O-])cc1)C1C2CCCCC21` (stereo not given) gave HttQ103 aggreg 31.4%, GoLoco inh red -2.0%, ALDH1A1 block 25.1µM*, PNC inhibitor 18.4 and HPGD inh -8.0%.
C[C@H](NC(=O)c1ccc(Cl)cc1)C(=O)NCCc1ccc(S(N)(=O)=O)cc1 was read as HttQ103 aggreg 3.7%, GoLoco inh red 8.9%, ALDH1A1 block 1.5% and HTT cytoprotect 1.0%.
For CCOC(=O)c1c(NC(=O)CCN2CCOCC2)sc2c1CC(C)(C)OC2 the results were HttQ103 aggreg -5.7%, GoLoco inh red -4.3%, ALDH1A1 block 22.4µM*, PNC inhibitor inconclusive, HTT cytoprotect -11.0% and HPGD inh -3.8%.
For COc1ccc(Cl)c(N2CCN(CCCNC(=O)Nc3ccc(C)cc3)CC2)c1 the results were HttQ103 aggreg 35.5µM*, GoLoco inh red 6.5%, ALDH1A1 block -11.3%, PNC inhibitor inconclusive, HTT cytoprotect -34.8% and HPGD inh -1.8%.
CO[C@H]1COC(=O)C/C=C\[C@H](C)[C@H](OC)COC(=O)[C@@H](C)COC(=O)C/C=C\[C@@H]1C was read as ALDH1A1 block 4.1%[13.5 µM] and HTT cytoprotect inconclusive.
`C=CCNc1nc(-c2ccc(Cl)cc2)cs1` gave HttQ103 aggreg -0.7%, GoLoco inh red -1.1%, ALDH1A1 block 4.6%, PNC inhibitor 49.3, HTT cytoprotect -24.2% and HPGD inh -15.6%.
Screening CCC(CC)NC(=O)c1cccc(Oc2ccccc2)c1 returned HttQ103 aggreg -4.1%, GoLoco inh red 1.0%, ALDH1A1 block 2.7% and HTT cytoprotect inconclusive.
`Cc1cc2ccccc2n1CCNC(=O)c1ccc(Br)o1` gave HttQ103 aggreg -28.5%[9.22 µM], GoLoco inh red 22.4µM*, ALDH1A1 block 5.62µM* and HTT cytoprotect -4.7%[10 µM].
Screening CC(C)OC(=O)C[C@H](NC(=O)OC(C)(C)C)c1ccccc1 returned ALDH1A1 block 1.6%[13.5 µM] and HTT cytoprotect -38.4%[10 µM].
For O=C(COC(=O)C1=COCCO1)NC1CCCCCCC1 the results were HttQ103 aggreg -0.6%, GoLoco inh red 5.8%, ALDH1A1 block 2.7% and HTT cytoprotect -35.7%.
Screening O=C1CC(N2CCN(c3ccc(O)cc3)CC2)C(=O)N1Cc1cccs1 (stereo not given) returned HttQ103 aggreg 2.5%, GoLoco inh red -26.0%, ALDH1A1 block 25.1µM*, PNC inhibitor -26.1, HTT cytoprotect 6.3%[10 µM] and HPGD inh -1.5%.
`O=C(NC1=NN(c2ccccc2)CC1)Nc1ccccc1F` gave HttQ103 aggreg 1.6%[9.22 µM], GoLoco inh red 6.8%, ALDH1A1 block inconclusive and HTT cytoprotect -13.1%[10 µM].
O=C(CSc1ncnc2ccccc12)c1cccs1 was read as HttQ103 aggreg inconclusive, GoLoco inh red 6.3%, ALDH1A1 block 11.2µM* and HTT cytoprotect -47.5%.

Screens (PubChem)
